# The supplement of paper PMC10849652
# Of roughly 7,900 targets only a part is listed; those with a hit were picked by preference. About 0.6% of all pairs of compound and target were hits. Unmarked numbers belong to inactive results.
# Columns and labels:
# Assay in all cases: log2 fold change, soluble protein after heating vs DMSO (PISA); higher = thermal stabilisation; K562 cells, 10 uM, 30 min; active = over 0.2 and 3.5 SD of the protein, either way, in both replicates (recomputed)
# bafetinib = compound: Cc1ccc(NC(=O)c2ccc(CN3CC[C@H](N(C)C)C3)c(C(F)(F)F)c2)cc1Nc1nccc(-c2cncnc2)n1 [bafetinib]
# In short: (§1)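 K562 cells (2×10^6 cells/mL) were treated with 10 μM compound for 30 min, and aliquots were heated for 3 min over 48°C-58°C. Pooled aliquots were extracted in PBS with 0.5% NP-40 at 4°C, and the supernatant after 21,000xg for 90 min was measured by TMTpro 16plex LC-MS/MS with channel sums equalised. Reported thermal stability, relative to control samples and from duplicates, is a log2 fold change.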
# [1] = compound: Cc1cccc(CC(=O)N2CCc3c2ccc(-c2cn(C)c4ncnc(N)c24)c3F)n1
# In short: as §1
# nilotinib = compound: Cc1cn(-c2cc(NC(=O)c3ccc(C)c(Nc4nccc(-c5cccnc5)n4)c3)cc(C(F)(F)F)c2)cn1 [nilotinib]
# In short: as §1
# [2] = compound: Cc1nc(Nc2n[nH]c3c2CN(C(=O)N[C@H](CN(C)C)c2ccccc2)C3(C)C)c2sccc2n1
# In short: as §1
# dasatinib = compound: Cc1nc(Nc2ncc(C(=O)Nc3c(C)cccc3Cl)s2)cc(N2CCN(CCO)CC2)n1 [dasatinib]
# In short: as §1
# [3] = compound: Cc1ncc(-c2ccnc(Nc3ccc(S(C)(=O)=O)cc3)n2)n1C(C)C
# In short: as §1
# [4] = compound: Cn1cc(-c2ccc3c(c2)CCN3C(=O)Cc2cccc(C(F)(F)F)c2)c2c(N)ncnc21
# In short: as §1
# [5] = compound: Cn1cc(-c2ccc3nnc(C(F)(F)c4ccc5ncccc5c4)n3n2)cn1
# In short: as §1
# tipifarnib = compound: Cn1cncc1[C@@](N)(c1ccc(Cl)cc1)c1ccc2c(c1)c(-c1cccc(Cl)c1)cc(=O)n2C [tipifarnib]
# In short: as §1
# mubritinib = compound: FC(F)(F)c1ccc(/C=C/c2nc(COc3ccc(CCCCn4ccnn4)cc3)co2)cc1 [mubritinib]
# In short: as §1
# [6] = compound: NC(=O)Nc1cc(-c2cccc(F)c2)sc1C(=O)N[C@H]1CCCNC1
# In short: as §1
# [7] = compound: NC(=O)c1cnc(N[C@@H]2CCCC[C@@H]2N)nc1Nc1cccc(-n2nccn2)c1
# In short: as §1
# [8] = compound: NC1(c2ccc(-c3nc4ccn5c(=O)[nH]nc5c4cc3-c3ccccc3)cc2)CCC1
# In short: as §1
# [9] = compound: NCC(=O)Nc1ccc(-n2nc(C(F)(F)F)cc2-c2ccc3c(ccc4ccccc43)c2)cc1
# In short: as §1
# entinostat = compound: Nc1ccccc1NC(=O)c1ccc(CNC(=O)OCc2cccnc2)cc1 [entinostat]
# In short: as §1
# vorinostat = compound: O=C(CCCCCCC(=O)Nc1ccccc1)NO [vorinostat]
# In short: as §1
# citarinostat = compound: O=C(CCCCCCNC(=O)c1cnc(N(c2ccccc2)c2ccccc2Cl)nc1)NO [citarinostat]
# In short: as §1
# silmitasertib = compound: O=C(O)c1ccc2c(c1)nc(Nc1cccc(Cl)c1)c1ccncc12 [silmitasertib]
# In short: as §1
# [10] = compound: O=C1NC(=O)C(c2cnc3ccccn23)=C1c1cn2c3c(cc(F)cc13)CN(C(=O)N1CCCCC1)CC2
# In short: as §1
# [11] = compound: c1cc(OCCN2CCCCC2)cc(-c2n[nH]c3ccc(-c4nnc[nH]4)cc23)c1
# In short: as §1
# UniProt Q8WXF1, sequence (Q8WXF1 whole entry, looked up): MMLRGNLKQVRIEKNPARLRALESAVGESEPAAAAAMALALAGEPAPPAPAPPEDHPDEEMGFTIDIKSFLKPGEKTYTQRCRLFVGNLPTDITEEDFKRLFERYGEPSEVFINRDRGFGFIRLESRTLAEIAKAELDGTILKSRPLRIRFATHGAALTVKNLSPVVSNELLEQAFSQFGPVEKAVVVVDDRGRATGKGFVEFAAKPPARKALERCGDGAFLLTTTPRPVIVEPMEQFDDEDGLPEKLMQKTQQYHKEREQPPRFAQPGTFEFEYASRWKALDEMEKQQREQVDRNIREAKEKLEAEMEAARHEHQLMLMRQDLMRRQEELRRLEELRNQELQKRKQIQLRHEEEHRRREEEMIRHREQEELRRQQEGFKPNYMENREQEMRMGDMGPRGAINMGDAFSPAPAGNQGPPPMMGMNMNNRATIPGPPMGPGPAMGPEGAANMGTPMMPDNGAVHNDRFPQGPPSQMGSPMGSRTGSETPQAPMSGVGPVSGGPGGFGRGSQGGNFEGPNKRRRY
# UniProt Q15054, sequence (Q15054 whole entry, looked up): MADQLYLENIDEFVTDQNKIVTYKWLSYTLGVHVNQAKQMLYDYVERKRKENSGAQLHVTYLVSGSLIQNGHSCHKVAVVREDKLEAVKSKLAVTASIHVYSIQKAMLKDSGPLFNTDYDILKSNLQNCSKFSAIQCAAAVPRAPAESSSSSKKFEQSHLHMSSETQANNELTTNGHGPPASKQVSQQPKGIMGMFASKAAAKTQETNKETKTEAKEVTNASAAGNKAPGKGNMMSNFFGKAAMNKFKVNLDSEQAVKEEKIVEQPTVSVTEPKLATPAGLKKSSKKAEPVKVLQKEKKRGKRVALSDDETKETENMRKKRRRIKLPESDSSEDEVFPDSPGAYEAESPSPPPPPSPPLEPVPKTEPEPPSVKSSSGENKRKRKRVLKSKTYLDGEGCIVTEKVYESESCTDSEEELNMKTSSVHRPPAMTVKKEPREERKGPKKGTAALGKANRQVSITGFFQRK
# UniProt Q8N8N7, sequence (Q8N8N7 whole entry, looked up): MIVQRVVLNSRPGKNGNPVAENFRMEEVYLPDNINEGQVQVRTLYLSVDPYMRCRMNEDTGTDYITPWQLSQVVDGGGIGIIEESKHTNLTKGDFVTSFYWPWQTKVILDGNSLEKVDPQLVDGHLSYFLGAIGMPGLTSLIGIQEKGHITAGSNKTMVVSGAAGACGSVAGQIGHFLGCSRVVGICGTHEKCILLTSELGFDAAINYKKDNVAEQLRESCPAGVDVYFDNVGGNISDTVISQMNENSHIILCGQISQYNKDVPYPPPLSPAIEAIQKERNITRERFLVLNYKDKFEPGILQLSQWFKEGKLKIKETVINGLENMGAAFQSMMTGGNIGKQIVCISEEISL
# UniProt Q13356, sequence (Q13356 whole entry, looked up): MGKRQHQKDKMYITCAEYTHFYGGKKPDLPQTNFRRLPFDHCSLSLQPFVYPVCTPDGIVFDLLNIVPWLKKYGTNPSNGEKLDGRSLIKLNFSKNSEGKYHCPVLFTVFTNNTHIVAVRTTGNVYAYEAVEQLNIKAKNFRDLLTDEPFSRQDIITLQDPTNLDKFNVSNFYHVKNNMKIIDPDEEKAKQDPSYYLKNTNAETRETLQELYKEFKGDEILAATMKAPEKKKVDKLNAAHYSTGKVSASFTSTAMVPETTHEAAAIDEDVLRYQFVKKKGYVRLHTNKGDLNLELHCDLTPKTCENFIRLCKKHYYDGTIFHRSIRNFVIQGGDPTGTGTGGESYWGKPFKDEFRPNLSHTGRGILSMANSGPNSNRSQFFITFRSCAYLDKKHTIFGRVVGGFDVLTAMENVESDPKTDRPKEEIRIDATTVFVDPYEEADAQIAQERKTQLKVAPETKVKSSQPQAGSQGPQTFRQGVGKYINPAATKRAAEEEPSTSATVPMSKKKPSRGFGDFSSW
# UniProt Q96AD5, sequence (Q96AD5 whole entry, looked up): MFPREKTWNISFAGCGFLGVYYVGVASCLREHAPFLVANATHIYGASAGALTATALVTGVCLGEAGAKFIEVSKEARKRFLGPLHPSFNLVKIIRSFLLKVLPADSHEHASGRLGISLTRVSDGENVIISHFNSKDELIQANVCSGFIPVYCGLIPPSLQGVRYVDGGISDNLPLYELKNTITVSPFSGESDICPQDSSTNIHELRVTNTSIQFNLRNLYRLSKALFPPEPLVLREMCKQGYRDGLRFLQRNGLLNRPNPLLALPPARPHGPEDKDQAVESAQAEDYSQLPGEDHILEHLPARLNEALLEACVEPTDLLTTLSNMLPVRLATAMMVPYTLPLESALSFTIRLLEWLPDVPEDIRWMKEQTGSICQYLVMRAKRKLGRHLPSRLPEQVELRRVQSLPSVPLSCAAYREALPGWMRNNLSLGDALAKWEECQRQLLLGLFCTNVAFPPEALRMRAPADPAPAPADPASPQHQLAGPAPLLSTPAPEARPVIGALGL
# UniProt Q15257, sequence (Q15257 whole entry, looked up): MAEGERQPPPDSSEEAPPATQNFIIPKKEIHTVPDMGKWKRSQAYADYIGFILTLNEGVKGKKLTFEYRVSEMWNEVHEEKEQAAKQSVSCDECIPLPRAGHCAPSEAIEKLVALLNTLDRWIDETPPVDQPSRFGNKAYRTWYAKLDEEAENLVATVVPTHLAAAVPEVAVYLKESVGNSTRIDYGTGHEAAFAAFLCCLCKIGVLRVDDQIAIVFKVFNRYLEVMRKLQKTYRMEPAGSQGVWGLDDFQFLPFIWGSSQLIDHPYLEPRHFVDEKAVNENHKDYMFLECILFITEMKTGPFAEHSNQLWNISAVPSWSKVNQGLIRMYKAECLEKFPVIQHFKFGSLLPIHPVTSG
# UniProt Q86TP1, sequence (Q86TP1 whole entry, looked up): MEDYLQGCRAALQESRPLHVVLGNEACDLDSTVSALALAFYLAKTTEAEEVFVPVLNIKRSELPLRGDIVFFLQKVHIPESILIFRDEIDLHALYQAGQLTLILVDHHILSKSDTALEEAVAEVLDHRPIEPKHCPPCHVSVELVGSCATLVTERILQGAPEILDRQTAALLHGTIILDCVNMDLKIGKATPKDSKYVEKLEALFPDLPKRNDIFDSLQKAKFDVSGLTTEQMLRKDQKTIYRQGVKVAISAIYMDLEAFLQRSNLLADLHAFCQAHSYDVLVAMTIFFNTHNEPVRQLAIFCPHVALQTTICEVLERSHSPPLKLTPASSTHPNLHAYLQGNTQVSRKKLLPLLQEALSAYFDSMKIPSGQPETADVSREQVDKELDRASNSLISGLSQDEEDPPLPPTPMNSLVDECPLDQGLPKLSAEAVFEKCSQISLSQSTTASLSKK
# UniProt P0CG38, sequence (P0CG38 whole entry, looked up): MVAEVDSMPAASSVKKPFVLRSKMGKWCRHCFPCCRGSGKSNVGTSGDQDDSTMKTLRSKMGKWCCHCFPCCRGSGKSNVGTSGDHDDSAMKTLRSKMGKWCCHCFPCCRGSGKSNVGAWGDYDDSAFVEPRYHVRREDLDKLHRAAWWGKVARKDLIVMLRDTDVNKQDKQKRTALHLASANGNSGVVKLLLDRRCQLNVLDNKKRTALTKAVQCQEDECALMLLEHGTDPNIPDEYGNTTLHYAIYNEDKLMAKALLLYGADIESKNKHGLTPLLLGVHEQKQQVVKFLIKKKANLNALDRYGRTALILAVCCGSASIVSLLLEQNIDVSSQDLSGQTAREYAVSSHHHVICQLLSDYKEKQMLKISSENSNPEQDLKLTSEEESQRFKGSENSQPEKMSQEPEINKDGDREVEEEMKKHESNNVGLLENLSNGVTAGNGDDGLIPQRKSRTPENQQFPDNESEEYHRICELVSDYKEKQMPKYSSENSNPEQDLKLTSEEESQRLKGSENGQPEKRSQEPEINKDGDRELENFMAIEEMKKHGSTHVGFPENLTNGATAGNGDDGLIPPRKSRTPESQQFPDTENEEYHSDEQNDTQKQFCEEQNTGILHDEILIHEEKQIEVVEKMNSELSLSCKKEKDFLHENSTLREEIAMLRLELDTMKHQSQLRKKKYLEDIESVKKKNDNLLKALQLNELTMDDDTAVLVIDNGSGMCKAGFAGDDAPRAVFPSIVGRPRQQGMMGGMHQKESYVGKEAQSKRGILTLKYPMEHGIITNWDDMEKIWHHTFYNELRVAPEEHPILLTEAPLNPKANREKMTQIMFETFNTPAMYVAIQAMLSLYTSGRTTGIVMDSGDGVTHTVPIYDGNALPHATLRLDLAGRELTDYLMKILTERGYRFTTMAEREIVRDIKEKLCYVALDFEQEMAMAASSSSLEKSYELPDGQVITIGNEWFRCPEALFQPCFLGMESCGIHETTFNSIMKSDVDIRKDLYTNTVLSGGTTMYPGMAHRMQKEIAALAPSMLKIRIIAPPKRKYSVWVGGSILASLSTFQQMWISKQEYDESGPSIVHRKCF
# UniProt Q8WUA2, sequence (Q8WUA2 whole entry, looked up): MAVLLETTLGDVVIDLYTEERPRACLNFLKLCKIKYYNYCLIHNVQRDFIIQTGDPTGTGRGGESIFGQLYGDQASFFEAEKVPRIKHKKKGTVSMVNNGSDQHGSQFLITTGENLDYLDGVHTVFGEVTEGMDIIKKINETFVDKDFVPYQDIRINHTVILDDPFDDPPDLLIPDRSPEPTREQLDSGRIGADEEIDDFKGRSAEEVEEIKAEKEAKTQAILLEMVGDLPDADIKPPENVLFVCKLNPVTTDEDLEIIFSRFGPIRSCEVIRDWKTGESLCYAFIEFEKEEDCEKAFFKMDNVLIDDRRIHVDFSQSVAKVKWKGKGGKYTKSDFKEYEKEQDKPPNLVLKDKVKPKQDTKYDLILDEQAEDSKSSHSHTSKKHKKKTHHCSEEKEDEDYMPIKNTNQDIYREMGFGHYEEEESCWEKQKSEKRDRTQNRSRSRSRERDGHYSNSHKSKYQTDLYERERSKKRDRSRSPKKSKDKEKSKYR
# UniProt O60925, sequence (O60925 whole entry, looked up): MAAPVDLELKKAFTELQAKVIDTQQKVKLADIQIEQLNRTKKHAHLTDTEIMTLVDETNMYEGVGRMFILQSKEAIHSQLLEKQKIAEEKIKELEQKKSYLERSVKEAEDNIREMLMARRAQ
Target,log2 fold change (bafetinib),log2 fold change [1],log2 fold change (nilotinib),log2 fold change [2],log2 fold change (dasatinib),log2 fold change [3],log2 fold change [4],log2 fold change [5],log2 fold change (tipifarnib),log2 fold change (mubritinib),log2 fold change [6],log2 fold change [7],log2 fold change [8],log2 fold change [9],log2 fold change (entinostat),log2 fold change (vorinostat),log2 fold change (citarinostat),log2 fold change (silmitasertib),log2 fold change [10],log2 fold change [11]
PRPF3 (UniProt O43395),0.048,0.072,-0.044,-0.201,-0.114,-0.152,-0.149,0.018,-0.011,0.118,0.026,-0.029,-0.099,-0.077,0.064,0.128,0.194,-0.014,-0.063,0
PEA15 isoform 2 (UniProt Q15121),-0.077,-0.008,0,-0.4 (active),-0.026,-0.004,0.036,0.021,0.04,0.054,0.021,-0.118,-0.103,0.016,0.075,-0.009,0.049,0.045,-0.067,-0.209
PPIL4 (UniProt Q8WUA2),-0.001,0.002,0.002,-0.483 (active),-0.065,-0.113,-0.031,-0.018,-0.01,0.005,-0.021,-0.085,0.002,-0.071,0.011,0.016,0.033,-0.005,-0.005,-0.1
PTPA (UniProt Q15257),-0.038,0.011,-0.014,0.012,-0.014,-0.002,0.034,0.03,0.013,0.028,-0.022,0.001,-0.021,0.028,0,0.004,0.028,-0.027,-0.021,-0.015
PRUNE1 (UniProt Q86TP1),-0.037,0.045,-0.051,-0.054,-0.178,0.082,-0.045,-0.045,-0.122,-0.056,-0.004,-0.012,-0.179,0.052,0.041,0.04,0.006,0.138,-0.107,0.018
POTEI (UniProt P0CG38),-0.052,-0.02,0.046,-0.049,0.087,0.043,-0.005,-0.003,-0.019,0.004,-0.058,0.061,0.139,0.124,-0.004,-0.016,-0.009,-0.03,-0.053,-0.004
PRPSAP2 (UniProt O60256),-0.034,0.124,-0.024,0.064,-0.028,-0.005,-0.037,-0.018,0.023,-0.008,-0.146,0.1,0.019,0.034,-0.109,0.003,-0.02,0.011,-0.052,-0.03
PYGB (UniProt P11216),-0.317 (active),0,-0.358 (active),0.02,-0.042,-0.032,0.026,-0.007,0.035,0.014,0.209,-0.077,-0.018,-0.041,-0.003,0.063,0.033,-0.005,-0.105,-0.105
PNPLA2 (UniProt Q96AD5),0.084,-0.334,0.049,-0.112,-0.113,-0.118,0.056,0.049,-0.026,0.113,-0.075,-0.01,-0.05,-0.004,0.078,0.192,0.087,0.065,0.012,-0.138
PFDN1 (UniProt O60925),0.038,-0.041,0.012,0.026,0.076,-0.023,0.153,0.328,-0.061,0.039,0.013,0.003,0.002,-0.047,0.044,-0.056,0.09,-0.029,-0.05,-0.001
PTGR2 (UniProt Q8N8N7),0.084,-0.151,0.003,-0.215,-0.025,0.07,0.112,0.485 (active),0.184,-0.066,-0.039,-0.077,0.123,-0.164,-0.05,-0.149,0.009,-0.011,0.611 (active),0.231
POLR1A (UniProt O95602),-0.11,0.004,-0.051,0.046,0.046,-0.003,-0.16,-0.057,0.019,0.069,0.044,0.012,-0.208,0.172,-0.012,0.098,0.018,0.033,0.036,0.045
PPP2R5E (UniProt Q16537),-0.023,-0.058,-0.11,0.057,-0.074,-0.059,-0.049,-0.037,-0.159,0.018,0.015,-0.039,-0.078,-0.09,-0.021,0.118,0.058,-0.014,-0.016,0.163
PSPC1 (UniProt Q8WXF1),0.015,0.088,-0.004,-0.179,-0.02,-0.112,-0.003,0,-0.004,-0.033,-0.001,-0.039,0.021,-0.027,-0.014,0.14,0.067,-0.032,-0.074,-0.057
POLD3 (UniProt Q15054),0.846,0.058,-0.014,-0.052,-0.068,0.096,0.028,0.044,-0.01,0.024,0.035,-0.143,-0.107,-0.108,0.134,-0.008,0.003,-0.022,-0.013,0.109
PPIL2 (UniProt Q13356),-0.008,0.032,-0.056,-0.086,-0.127,0.068,0.03,0.046,-0.142,0.011,-0.069,-0.058,-0.077,-0.1,0.059,0.063,0.065,0.083,-0.07,-0.014
